For 21 compounds, composite z-score and z-score results are on record in PubChem BioAssay.

The test system of test [1] is XIP peptide (Xip251-270) binding. Put plainly: XIP fragment 251-270 binding compounds – biochemical, small-molecule microarray, fluorescence 635/667 nm, 0.1 µg/mL protein, primary screen (AID 1182). To be noted: fluorescent protein binding, 635 nm, higher = more signal, called active from +8 up or from −8 down.
For a further test, the system named is XIP peptide (Xip251-270). Put plainly: compounds binding XIP fragment 251-270 – biochemical, small-molecule microarray, fluorescence 635/667 nm, 0.5 µg/mL protein, primary screen (AID 1183). To be noted: fluorescence 635 nm, higher = more signal.
The nature of test [2]: blood-stage malaria parasite viability loss – strain 3D7, DAPI fluorescence, 100 nL, primary screen (AID 1184).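 Further: parasites grown inside human red blood cells in medium with human serum.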 The conditions noted are these: P. falciparum 3D7 growth, 3 d, higher = more signal.
Test [3] deals with Homeobox protein Hox-A13 (Mus musculus) (UniProt Q62424). Put plainly: disruptors of Hoxa13 oligonucleotide interaction – biochemical, fluorescence polarization, labeled oligonucleotide, primary screen (AID 1185). To be noted: Hoxa13:DNA binding, 15 min, higher = more signal, called active from +8 up or from −8 down. On the technique in general: Fluorescence polarisation rises when a labelled molecule tumbles more slowly, as on binding a larger partner.

Structures are written as SMILES. Activity calls are given as the source filed them.

Homeobox protein Hox-A13 (Mus musculus), sequence (Q62424 whole entry, looked up): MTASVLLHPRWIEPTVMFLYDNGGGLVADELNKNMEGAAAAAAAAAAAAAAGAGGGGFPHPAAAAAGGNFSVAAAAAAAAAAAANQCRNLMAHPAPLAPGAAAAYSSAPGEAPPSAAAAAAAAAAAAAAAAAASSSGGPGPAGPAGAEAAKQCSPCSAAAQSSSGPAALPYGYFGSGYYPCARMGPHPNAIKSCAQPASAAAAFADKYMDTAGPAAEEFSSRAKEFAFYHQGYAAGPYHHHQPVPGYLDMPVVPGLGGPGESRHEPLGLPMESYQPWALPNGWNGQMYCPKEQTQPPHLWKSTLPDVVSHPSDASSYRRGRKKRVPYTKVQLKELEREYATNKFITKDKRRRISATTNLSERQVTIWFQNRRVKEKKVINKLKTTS

In the case of `COC(=O)[C@H](CCSC)NC(=O)CC=C[C@@H](C)CO`, the composite z-score in test [1] is -0.0999 (inactive); in the test on XIP peptide (Xip251-270) it was 0.334. Also, the values for the z-score in test [2] and in test [3] were -0.979 and -0.265 (inactive), respectively.

As to `O=C1[C@H]2[C@H]3[C@H](O)[C@H](O)CC(=NOCc4ccccc4)[C@@H]3CC[C@H]2C(=O)N1c1cccc(Oc2ccccc2)c1`, the composite z-score is 0.811 (inactive) in test [1] and 0.123 in the test with XIP peptide (Xip251-270). Further, the z-score in test [2] is -0.129; in test [3], -1.24 (inactive).

With `O=C1C2=CC[C@H]3C(=O)N(c4ccc(F)cc4F)C(=O)[C@H]3[C@H]2[C@H](O)[C@@H]2O[C@H]12`, the composite z-score was -0.196 (inactive) in test [1] and 0.167 in the test on XIP peptide (Xip251-270). The figures for the z-score in test [2] and in test [3] were 0.569 and -0.318 (inactive), respectively.

Regarding `CC(CCN1CCCc2nc(C)c(C)cc21)=NO[C@H](C)c1cn([C@@H]2COC[C@H]2O)nn1`, the composite z-score was -0.0434 (inactive) in test [1] and 0.588 with XIP peptide (Xip251-270). For the same compound, the z-score is 0.612 in test [2] and -6.65 (inactive) in test [3].

With `CC(=O)OC[C@H]1O[C@H](CC=NOCC[C@@H]2C=C[C@H](OC(C)=O)[C@@H](COC(C)=O)O2)C=C[C@@H]1OC(C)=O`, the composite z-score in test [1] is -0.0772 (inactive); with XIP peptide (Xip251-270), 0.677. For the same compound, the figures for the z-score in test [2] and in test [3] were 0.256 and -0.963 (inactive), respectively.

On to `COC(=O)[C@H](C)NC(=O)CCC1CC(OC(=O)NCCc2ccc(F)cc2)CC2(CCCC(COC(=O)NCCc3ccccc3OC)O2)O1` (some centres undefined), for which the composite z-score in test [1] was 0.784 (inactive); in the test with XIP peptide (Xip251-270), 0.341. The z-score was -1.26 in test [2] and -6.13 (inactive) in test [3].

As to `CCOC(=O)[C@H](CC(C)C)NC(=O)CCC1CC(OC(=O)NCc2ccc3c(c2)OCO3)CC2(CCCC(COC(=O)NCCOC)O2)O1` (some centres undefined), the composite z-score in test [1] is 0.685 (inactive); in the test with XIP peptide (Xip251-270) it was 0.0552. In addition, the z-score in test [2] was -1.99; in test [3], -5.34 (inactive).

In the case of `CC(C)CON=C1C[C@@H](O)[C@@H](O)[C@@H]2[C@@H]3C(=O)N([C@@H](C)c4ccccc4)C(=O)[C@@H]3CC[C@@H]12`, the values for the composite z-score (in test [1]; in the test on XIP peptide (Xip251-270)) were 0.0068 (inactive) and -0.344, respectively. For the same compound, the z-score in test [2] is -0.274; in test [3] it was -2.35 (inactive).

As to `COC(=O)CC=C[C@@H](C)[C@@H](C=NOC[C@@H](O)COCc1ccco1)OC`, the composite z-score is 0.146 (inactive) in test [1] and 0.338 in the test with XIP peptide (Xip251-270). In addition, the z-score in test [2] was 0.715; in test [3] it was -0.341 (inactive).

On to `CCN1C(=O)[C@H]2[C@H]3[C@H](O)[C@H](O)CC(=NNC(=O)OCc4ccccc4)[C@@H]3CC[C@H]2C1=O`, for which the composite z-score in test [1] is -0.425 (inactive); with XIP peptide (Xip251-270) it was -0.0369. The figures for the z-score in test [2] and in test [3] were 1.14 and -0.144 (inactive), respectively.

Consider `O=C1C[C@@H](O)[C@@H](O)[C@@H]2[C@@H]3C(=O)N(Cc4ccccc4)C(=O)[C@@H]3CC[C@H]12`, for which the composite z-score in test [1] was -0.317 (inactive); in the test with XIP peptide (Xip251-270), 0.502. Also, the z-score in test [2] was -0.331; in test [3] it was -1.12 (inactive).

As to `COc1ccc(COC(=O)NN=C2C[C@@H](O)[C@@H](O)[C@@H]3[C@@H]4C(=O)N(Cc5ccccc5)C(=O)[C@@H]4CC[C@@H]23)cc1`, the composite z-score in test [1] was -0.662 (inactive); in the test on XIP peptide (Xip251-270), 0.0404. Moreover, the z-score in test [2] was 0.0711; in test [3], 0.19 (inactive).

For `C#CCCCON=C1C[C@@H](O)[C@@H](O)[C@@H]2[C@@H]3C(=O)N(C4CCCCC4)C(=O)[C@@H]3CC[C@@H]12`, the figures for the composite z-score (in test [1]; in the test with XIP peptide (Xip251-270)) were 0.481 (inactive) and 0.0169, respectively. In addition, the z-score in test [2] is 0.204; in test [3], -4.64 (inactive).

In the case of `COC(=O)CC=C[C@@H](C)[C@@H](C=NOC[C@@H](O)COCc1ccco1)NS(=O)(=O)c1ccc(C)cc1`, the results for the composite z-score (in test [1]; in the test with XIP peptide (Xip251-270)) were 0.133 (inactive) and 0.239, respectively. The z-score in test [2] is -0.546; in test [3], -3.79 (inactive).

Regarding `CC(=O)OC[C@H]1O[C@H](CC=NOC(C)CN2CCCCc3nc(C)c(C)cc32)C=C[C@@H]1OC(C)=O` (some centres undefined), the figures for the composite z-score (in test [1]; with XIP peptide (Xip251-270)) were 0.231 (inactive) and 0.646, respectively. Besides, the z-score in test [2] was -0.445; in test [3], -3.74 (inactive).

For `CCOC(=O)[C@H](CC(C)C)NC(=O)CCC1CC(OC(=O)NCc2ccc3c(c2)OCO3)CC2(CCCC(COC(=O)NCCc3ccccc3OC)O2)O1` (some centres undefined), the composite z-score is 0.677 (inactive) in test [1] and 0.622 in the test on XIP peptide (Xip251-270). The z-score in test [2] is -1.88; in test [3] it was -3.78 (inactive).

Regarding `CC(C)[C@H](NC(=O)OC(C)(C)C)[C@@H](O)CC(=O)C(C)(C)C`, the composite z-score in test [1] is -0.232 (inactive); in the test with XIP peptide (Xip251-270) it was -0.19. The z-score was 0.227 in test [2] and -0.092 (inactive) in test [3].

Regarding `CC(C)=CCCC(C)=CCON=C1C[C@@H](O)[C@@H](O)[C@@H]2[C@@H]3C(=O)N([C@@H](C)c4ccccc4)C(=O)[C@@H]3CC[C@@H]12`, the composite z-score in test [1] was 0.0439 (inactive); in the test on XIP peptide (Xip251-270), 0.242. The z-score is -0.81 in test [2] and -1.3 (inactive) in test [3].

Turning to `COc1ccc(-c2cnnc(CCCn3ccnc3-c3ccccc3)n2)cc1`, the composite z-score in test [1] is 0.0584 (inactive); in the test on XIP peptide (Xip251-270), 0.492. The z-score in test [2] was -0.964; in test [3], -3.52 (inactive).

With `COC(=O)[C@H](C)NC(=O)CCC1CC(OC(=O)NCc2cccc3ccccc23)CC2(CCCC(COC(=O)NCCCN3CCCC3=O)O2)O1` (some centres undefined), the figures for the composite z-score (in test [1]; in the test with XIP peptide (Xip251-270)) were 1.17 (inactive) and 0.582, respectively. The z-score in test [2] is -0.529; in test [3], -3.27 (inactive).

Regarding `CC(C)(C)N1C(=O)[C@H]2[C@@H]3C(=CC[C@H]2C1=O)C(=O)[C@H]1O[C@H]1[C@H]3O`, the composite z-score in test [1] is 0.139 (inactive); in the test with XIP peptide (Xip251-270), 0.283. Moreover, the z-score is -2.38 in test [2] and -5.76 (inactive) in test [3].
